The supplement of paper PMC11732987, “Enantioselective OTUD7B fragment discovery through chemoproteomics screening and high-throughput optimisation” (Communications Chemistry, 2025)

Assays:
Assay in all cases: log2 ratio of Biotin-Ahx-Ub-VS probe labelling (fragment/DMSO); higher = less target engagement (more negative = stronger competition), active = hit call of the paper (q ≤ 0.05, log2 ratio ≤ -1)
Settings in all cases: compound concentration: 200 uM; treatment time: 3 h
[1] = molecular target: T1, ALG13 (UniProt Q9NP73)
T1 sequence (whole entry): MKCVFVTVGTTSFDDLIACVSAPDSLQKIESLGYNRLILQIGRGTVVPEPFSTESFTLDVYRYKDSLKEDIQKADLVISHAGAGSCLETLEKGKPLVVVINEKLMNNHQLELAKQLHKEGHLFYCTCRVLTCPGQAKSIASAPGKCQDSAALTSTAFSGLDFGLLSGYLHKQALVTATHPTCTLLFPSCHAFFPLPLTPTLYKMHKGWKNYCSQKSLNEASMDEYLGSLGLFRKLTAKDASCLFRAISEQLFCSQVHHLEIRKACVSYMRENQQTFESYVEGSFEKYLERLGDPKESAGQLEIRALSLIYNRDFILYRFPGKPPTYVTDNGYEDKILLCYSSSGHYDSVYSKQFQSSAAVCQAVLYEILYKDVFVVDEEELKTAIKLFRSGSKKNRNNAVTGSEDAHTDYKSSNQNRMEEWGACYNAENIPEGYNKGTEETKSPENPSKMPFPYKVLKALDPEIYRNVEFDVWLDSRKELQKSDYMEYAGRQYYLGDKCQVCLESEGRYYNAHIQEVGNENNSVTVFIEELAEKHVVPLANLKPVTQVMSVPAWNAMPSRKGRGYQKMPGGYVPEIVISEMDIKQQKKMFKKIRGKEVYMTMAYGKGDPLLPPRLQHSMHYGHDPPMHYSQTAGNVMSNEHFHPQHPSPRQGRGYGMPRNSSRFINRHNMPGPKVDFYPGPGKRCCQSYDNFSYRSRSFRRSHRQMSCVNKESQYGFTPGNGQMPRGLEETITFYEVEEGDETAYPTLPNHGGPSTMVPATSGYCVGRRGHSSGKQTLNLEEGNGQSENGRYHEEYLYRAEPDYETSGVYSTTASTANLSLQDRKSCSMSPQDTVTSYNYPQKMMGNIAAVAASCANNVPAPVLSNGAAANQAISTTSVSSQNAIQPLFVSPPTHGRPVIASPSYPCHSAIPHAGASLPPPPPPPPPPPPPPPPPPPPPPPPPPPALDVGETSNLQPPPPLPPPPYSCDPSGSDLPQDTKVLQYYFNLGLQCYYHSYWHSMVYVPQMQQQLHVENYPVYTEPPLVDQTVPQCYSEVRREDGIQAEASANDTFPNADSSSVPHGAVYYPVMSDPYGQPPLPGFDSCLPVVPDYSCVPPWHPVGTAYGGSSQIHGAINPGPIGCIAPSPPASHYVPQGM
Procedure, shortened: (§1)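 Labelling with Biotin-Ahx-Ub-VS (0.5 µM final, 1 h) followed a 3 h triplicate treatment of HEK293T lysate (495 µg per sample, Tris/CHAPS/IGEPAL buffer with protease inhibitors) with fragment at 200 µM or vehicle. Labelled DUBs were NeutrAvidin-enriched, digested with LysC and trypsin, and run by diaPASEF LC-MS/MS. The values, average log2 fragment/vehicle ratios by unpaired t-test, come from global-median-normalised Spectronaut label-free quantities. Proteins with ≥2 unique peptides were used.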

[2] = molecular target: ATXN3 (UniProt P54252)
Chain of ATXN3 (P54252 whole entry): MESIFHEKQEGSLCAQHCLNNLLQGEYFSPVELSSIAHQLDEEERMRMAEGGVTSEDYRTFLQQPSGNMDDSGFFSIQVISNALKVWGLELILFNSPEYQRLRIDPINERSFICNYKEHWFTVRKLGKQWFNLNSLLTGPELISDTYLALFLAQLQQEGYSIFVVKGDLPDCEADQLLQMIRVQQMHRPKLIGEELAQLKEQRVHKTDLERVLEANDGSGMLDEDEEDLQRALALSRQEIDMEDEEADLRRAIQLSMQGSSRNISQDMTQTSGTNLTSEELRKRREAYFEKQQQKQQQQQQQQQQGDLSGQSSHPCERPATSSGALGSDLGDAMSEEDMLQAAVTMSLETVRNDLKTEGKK
Procedure, shortened: as §1

[3] = molecular target: T2, BAP1 (UniProt Q92560)
T2 sequence (whole entry): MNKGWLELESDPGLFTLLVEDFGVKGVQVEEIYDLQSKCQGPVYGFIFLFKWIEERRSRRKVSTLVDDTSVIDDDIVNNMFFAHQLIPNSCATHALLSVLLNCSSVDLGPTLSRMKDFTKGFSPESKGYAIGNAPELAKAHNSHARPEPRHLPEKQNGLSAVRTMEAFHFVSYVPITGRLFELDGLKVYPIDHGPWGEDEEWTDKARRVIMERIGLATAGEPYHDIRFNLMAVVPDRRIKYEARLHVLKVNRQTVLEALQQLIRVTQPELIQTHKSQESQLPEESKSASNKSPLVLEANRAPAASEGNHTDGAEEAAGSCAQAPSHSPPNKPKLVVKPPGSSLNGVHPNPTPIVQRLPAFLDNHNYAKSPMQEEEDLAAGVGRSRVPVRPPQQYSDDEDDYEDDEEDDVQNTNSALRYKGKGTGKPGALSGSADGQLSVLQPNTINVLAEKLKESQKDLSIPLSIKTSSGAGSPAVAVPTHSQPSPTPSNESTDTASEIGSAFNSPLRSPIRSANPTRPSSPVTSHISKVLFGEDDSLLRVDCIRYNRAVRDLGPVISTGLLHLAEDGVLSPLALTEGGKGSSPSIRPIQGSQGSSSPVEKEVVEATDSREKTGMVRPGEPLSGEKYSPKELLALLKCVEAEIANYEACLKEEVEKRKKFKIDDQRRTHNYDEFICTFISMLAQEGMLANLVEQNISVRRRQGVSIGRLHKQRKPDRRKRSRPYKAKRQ
Procedure, shortened: as §1

[4] = molecular target: EIF3F (UniProt O00303)
Chain of EIF3F (O00303 whole entry): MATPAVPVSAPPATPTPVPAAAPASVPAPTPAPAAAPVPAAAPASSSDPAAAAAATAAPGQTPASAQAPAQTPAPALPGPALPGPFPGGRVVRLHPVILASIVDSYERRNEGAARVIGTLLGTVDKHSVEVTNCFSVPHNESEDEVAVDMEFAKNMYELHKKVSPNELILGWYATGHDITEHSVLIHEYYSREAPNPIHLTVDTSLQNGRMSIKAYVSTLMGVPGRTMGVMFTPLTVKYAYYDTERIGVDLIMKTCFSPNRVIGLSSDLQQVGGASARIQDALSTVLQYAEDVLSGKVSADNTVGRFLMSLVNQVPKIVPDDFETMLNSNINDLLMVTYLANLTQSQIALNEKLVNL
Procedure, shortened: as §1

[5] = molecular target: EIF3H (UniProt O15372)
Chain of EIF3H (O15372 whole entry): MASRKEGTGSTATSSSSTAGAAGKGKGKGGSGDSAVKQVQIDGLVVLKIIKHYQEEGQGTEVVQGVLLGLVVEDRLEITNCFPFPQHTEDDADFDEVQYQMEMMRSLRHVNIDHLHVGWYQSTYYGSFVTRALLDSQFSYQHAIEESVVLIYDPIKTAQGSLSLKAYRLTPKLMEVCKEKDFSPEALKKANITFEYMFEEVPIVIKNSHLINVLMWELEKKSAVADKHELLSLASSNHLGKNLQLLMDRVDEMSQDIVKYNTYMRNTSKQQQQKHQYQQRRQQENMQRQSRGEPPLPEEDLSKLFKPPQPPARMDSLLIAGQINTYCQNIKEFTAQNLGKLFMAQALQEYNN
Procedure, shortened: as §1

[6] = molecular target: T3, FAM105A (UniProt Q9NUU6)
T3 sequence (whole entry): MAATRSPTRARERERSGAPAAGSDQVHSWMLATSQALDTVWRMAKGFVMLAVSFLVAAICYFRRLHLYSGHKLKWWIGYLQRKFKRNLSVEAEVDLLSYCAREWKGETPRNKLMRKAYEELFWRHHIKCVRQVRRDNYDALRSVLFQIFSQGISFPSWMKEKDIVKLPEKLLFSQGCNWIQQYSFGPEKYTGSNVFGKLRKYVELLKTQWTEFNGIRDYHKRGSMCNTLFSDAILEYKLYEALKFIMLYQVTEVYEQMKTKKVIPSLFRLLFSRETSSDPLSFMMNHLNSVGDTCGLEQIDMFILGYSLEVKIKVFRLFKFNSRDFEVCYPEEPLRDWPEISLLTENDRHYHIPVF
Procedure, shortened: as §1

[7] = molecular target: OTUB1 (UniProt Q96FW1)
Chain of OTUB1 (Q96FW1 whole entry): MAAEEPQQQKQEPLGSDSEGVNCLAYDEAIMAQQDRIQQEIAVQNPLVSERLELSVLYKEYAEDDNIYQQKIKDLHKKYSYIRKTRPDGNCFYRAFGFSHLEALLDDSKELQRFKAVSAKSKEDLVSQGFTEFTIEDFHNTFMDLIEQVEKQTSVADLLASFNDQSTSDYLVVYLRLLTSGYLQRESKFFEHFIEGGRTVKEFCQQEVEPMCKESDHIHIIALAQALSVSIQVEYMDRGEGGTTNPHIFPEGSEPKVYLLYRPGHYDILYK
Procedure, shortened: as §1

[8] = molecular target: T4, OTUD4 (UniProt Q01804)
T4 sequence (whole entry): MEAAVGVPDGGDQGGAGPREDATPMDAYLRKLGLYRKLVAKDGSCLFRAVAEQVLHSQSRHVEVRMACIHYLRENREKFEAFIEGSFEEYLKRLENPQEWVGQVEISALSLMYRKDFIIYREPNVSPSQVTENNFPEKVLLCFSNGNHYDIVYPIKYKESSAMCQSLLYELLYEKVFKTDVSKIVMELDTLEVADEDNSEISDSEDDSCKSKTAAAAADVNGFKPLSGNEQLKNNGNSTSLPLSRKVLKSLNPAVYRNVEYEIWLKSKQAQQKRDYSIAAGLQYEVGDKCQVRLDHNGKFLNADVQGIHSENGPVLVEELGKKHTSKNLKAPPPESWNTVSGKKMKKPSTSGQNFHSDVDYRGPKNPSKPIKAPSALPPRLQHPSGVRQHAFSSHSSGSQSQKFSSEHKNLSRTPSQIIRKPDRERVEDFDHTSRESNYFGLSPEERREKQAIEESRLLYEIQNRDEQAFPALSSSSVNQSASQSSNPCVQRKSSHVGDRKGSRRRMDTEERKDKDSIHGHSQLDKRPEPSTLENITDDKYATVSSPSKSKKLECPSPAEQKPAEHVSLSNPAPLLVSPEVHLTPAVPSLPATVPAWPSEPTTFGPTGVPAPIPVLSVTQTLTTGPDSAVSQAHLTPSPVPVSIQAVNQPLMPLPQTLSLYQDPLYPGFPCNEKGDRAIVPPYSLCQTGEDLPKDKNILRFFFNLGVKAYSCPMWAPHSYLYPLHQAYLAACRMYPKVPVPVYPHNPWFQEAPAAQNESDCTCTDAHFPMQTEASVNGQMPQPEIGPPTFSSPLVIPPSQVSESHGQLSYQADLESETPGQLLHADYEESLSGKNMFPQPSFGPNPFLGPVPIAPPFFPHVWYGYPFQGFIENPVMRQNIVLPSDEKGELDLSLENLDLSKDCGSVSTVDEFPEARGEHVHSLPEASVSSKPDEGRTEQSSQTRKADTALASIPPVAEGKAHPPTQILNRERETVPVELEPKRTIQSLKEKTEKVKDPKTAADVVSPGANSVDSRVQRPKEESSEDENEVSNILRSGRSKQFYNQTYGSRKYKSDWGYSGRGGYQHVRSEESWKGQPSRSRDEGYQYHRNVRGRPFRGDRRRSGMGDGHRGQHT
Procedure, shortened: as §1

[9] = molecular target: T5, OTUD5 (UniProt Q96G74)
T5 sequence (whole entry): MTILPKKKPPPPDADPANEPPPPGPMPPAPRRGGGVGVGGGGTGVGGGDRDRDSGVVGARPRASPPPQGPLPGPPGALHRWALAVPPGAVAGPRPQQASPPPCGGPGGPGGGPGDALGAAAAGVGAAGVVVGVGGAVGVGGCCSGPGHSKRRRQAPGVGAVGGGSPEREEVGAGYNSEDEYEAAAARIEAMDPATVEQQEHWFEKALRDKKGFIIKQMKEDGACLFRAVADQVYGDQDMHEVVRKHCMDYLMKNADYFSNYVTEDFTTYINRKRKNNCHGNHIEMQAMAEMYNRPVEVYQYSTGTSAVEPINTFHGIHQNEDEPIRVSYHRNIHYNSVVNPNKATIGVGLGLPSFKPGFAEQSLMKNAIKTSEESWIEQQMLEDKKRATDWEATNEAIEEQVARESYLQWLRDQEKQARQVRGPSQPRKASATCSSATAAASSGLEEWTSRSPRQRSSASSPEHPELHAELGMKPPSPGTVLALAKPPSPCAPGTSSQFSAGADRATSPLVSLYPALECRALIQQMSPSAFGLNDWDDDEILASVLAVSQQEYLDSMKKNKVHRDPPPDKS
Procedure, shortened: as §1

Measured: log2 ratio of Biotin-Ahx-Ub-VS probe labelling

O=C(CCl)NCc1ccc(N2CCOCC2)c(F)c1
inactive: [1] -0.435 | [2] -0.0444 | [4] -0.139 | [5] -0.335 | [6] 0.388 | [7] -0.0261 | [8] -0.0414 | [9] 0.0267
active: [3] -2.54
